Assay results: PubChem BioAssay AID504652 (National Center for Advancing Translational Sciences (NCATS), 2011)
The whole screen tested about 360,000 compounds, of which about 11,000 (3.1%) were called active. This is one part of a sample in which actives are shown more often than they occur. Rule as the data show it: active = activity change below about -30%; inactive = the rest.

molecular target: D(1A) dopamine receptor (Homo sapiens) (UniProt P21728); assay: Antagonist of Human D 1 Dopamine Receptor: qHTS; conditions: HEK293 TREx D1 cells, calcium flux, dopamine EC80; at 10 µM; stronger effect = lower value
Sequence (P21728 whole entry, looked up): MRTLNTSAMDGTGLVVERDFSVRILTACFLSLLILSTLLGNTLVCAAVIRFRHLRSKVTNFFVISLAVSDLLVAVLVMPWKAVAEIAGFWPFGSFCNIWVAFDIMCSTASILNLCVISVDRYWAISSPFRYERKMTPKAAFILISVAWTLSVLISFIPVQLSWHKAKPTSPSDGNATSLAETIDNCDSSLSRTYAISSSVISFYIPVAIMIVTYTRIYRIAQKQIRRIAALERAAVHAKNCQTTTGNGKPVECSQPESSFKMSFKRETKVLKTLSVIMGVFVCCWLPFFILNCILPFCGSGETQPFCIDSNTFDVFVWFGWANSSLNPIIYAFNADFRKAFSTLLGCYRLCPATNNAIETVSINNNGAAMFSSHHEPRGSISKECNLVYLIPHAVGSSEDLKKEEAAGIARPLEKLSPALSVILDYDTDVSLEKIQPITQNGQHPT
Procedure, shortened: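 Cells carrying a force-coupled, tetracycline-inducible human D1 receptor report calcium flux. Each well gets a 10 s baseline, compound with 180 s monitoring, then an EC80 dopamine stimulus with a second 180 s kinetic read.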
% is scaled to controls: 0 for no effect and ±100 for the full control effect.

Activity change, negative = inhibition, active:
CCOc1ccc(C(=O)NC(=S)Nc2ccc(NC(=O)C(C)C)cc2)cc1[N+](=O)[O-] -38.8%
COc1ccc(CNC(=O)C2CCN(S(=O)(=O)N3CCOCC3)CC2)cc1 -42.3%
C/C(=N\NC(=O)C1(C)CC1(Br)Br)c1ccc(C)cc1C (centres undefined) -58.1%
COc1ccccc1NC(=O)Nc1nnc(Cc2ccc(F)cc2)s1 -35.5%
COCCCNC(=S)N1CCN(c2nc(-c3cccc(OC)c3)cs2)CC1 -31%
COc1ccc(C(CC(=O)Nc2ccc(C)cc2)NC(=O)C(F)(F)F)cc1 (centres undefined) -43.5%
CCOc1cc(C2C(C(=O)OC)=CN(C3CCCC3)C=C2C(=O)OC)cc(Br)c1O -30.9%
O=C(C1=C(O)C(=O)N(Cc2ccccc2)C1c1ccco1)c1ccco1 (centres undefined) -36.2%
Nc1nc(COC(=O)CCC(=O)c2ccc(Cl)cc2)nc(Nc2ccccc2)n1 -34.3%
O=C(CCCN1CCc2[nH]c3ccc(F)cc3c2C1)c1ccc(F)cc1 -73%
[O-][n+]1onc2c1CCc1[nH]c(-c3ccccc3)nc1-2 -44.1%
Cc1ccc2nc(C)c3c(c2c1)N(c1ccccc1)CC3 -47.3%
CN(CC(=O)NCCc1ccccn1)S(=O)(=O)c1ccc(Cl)cc1 -32.4%
COc1ccc(/C(N)=N/OC(=O)CCCc2ccccc2)cc1 -50.3%
COc1ccc(C(=O)NC(C)CCc2ccccc2)c(OC)c1 (centres undefined) -36.3%
COc1cc(Cl)ccc1OCc1cc(C(=O)N(C)CCc2c(C)n[nH]c2C)no1 -50%
CC1CCN(C(=O)C2CCN(S(=O)(=O)N3CCC4(CC3)OCCO4)CC2)CC1 -37.8%

Activity change, negative = inhibition, inactive:
COc1ccc(C(=O)c2oc3ccccc3c2NC(=O)COc2cccc(C)c2)cc1 -10.1%
COc1ccc(-c2ccc(=O)n(CC(=O)Nc3ccc(Br)cc3F)n2)cc1 27.5%
O=C1/C(=C/c2ccc(F)cc2)SC(=S)N1NS(=O)(=O)c1ccccc1 -4.82%
O=C(CSc1ncc(S(=O)(=O)c2ccc(Br)cc2)c(=O)[nH]1)Nc1ccc2c(c1)OCCO2 8%
Cc1ccccc1CNC(=O)C1CCCN(S(=O)(=O)N(C)c2ccc(F)cc2)C1 (centres undefined) -10.3%
CCOc1ccccc1CNC(=O)c1ccc2c(c1)nc1n2CCC(C)C1 (centres undefined) -12.2%
CC1CCCN(S(=O)(=O)c2ccc3[nH]c(=O)cc(C(=O)NCCc4ccc(Cl)cc4)c3c2)C1 (centres undefined) 15.9%
COc1ccc(CNC(=O)COC(=O)c2ccc(C)c(S(=O)(=O)N3CCOCC3)c2)cc1OC 13.1%
Cc1cccc(N2CCN(C(=O)c3cnc(N4CCCC4)nc3C)CC2)c1C 10%
Cc1csc(NC(=O)C2=COCCO2)n1 -2.15%
CCOC(=O)c1cccc(NS(=O)(=O)c2c(C(=O)N3CCCCCC3)c(C)n(C)c2C)c1 14.9%
CCOC(=O)c1ccccc1NC(=O)c1nn(-c2ccc(OC)c(Cl)c2)c(=O)c2c1c1ccccc1n2C 5.56%
Fc1ccc(CSc2nc(NCc3ccccc3)c3ccccc3n2)cc1 21.1%
COc1cccc(-c2nc(CS(=O)(=O)CC(=O)N3CCN(c4cc(C)ccc4C)CC3)c(C)o2)c1 -16.9%
COc1ccccc1CN1CCC(CNC(=O)c2cnn(-c3cccc(Cl)c3)c2C2CCN(C(=O)OC(C)(C)C)CC2)CC1 3.93%
CCOc1ccccc1NC(=O)CCN1CCN(S(=O)(=O)c2ccc(OC)cc2)CC1 -3.32%
Cc1ccc(CN(C(=O)c2ccccc2[N+](=O)[O-])c2ccccn2)cc1 -7.2%
Cc1nn(CC(=O)NCCc2ccccc2)c(=O)c2c1sc1ccccc12 -1.1%
COc1cc(C(=O)NNC(=O)c2ccc(S(=O)(=O)N3CCCCC3)cc2)cc(OC)c1OC -4.12%
COc1ccc(-n2nnc(-c3nsc(NC(=O)c4ccc(C)c(C)c4)n3)c2C)cc1Cl 2.45%
O=C(Nc1ccc2c(c1)OCCO2)c1ccoc1 15.7%
CCC(C(=O)OCC(=O)Nc1ccccc1-c1ccccc1)c1ccccc1 (centres undefined) 5.02%
COc1ccccc1NC(=O)c1cc(S(=O)(=O)NCCc2ccccc2)ccc1F -14.3%
Cc1ccc(S(=O)(=O)N2CCc3cc(C(=O)Nc4ccc(Cl)cc4C)ccc32)cc1 3.15%
CC1CCN(c2ccc(S(=O)(=O)Nc3cc(C(=O)O)cc(C(=O)O)c3)cc2[N+](=O)[O-])CC1 21.6%
CN(C)c1ccc(C(=O)NCC(=O)OC(C(=O)Nc2cc(C(F)(F)F)ccc2Cl)c2ccccc2)cc1 (centres undefined) -15.1%
CC1CCN(C(=O)Cn2c(=O)n(-c3ccc(Cl)cc3)c(=O)c3c4c(sc32)CCC4)CC1 -0.901%
O=C(COC(=O)[C@H](Cc1ccccc1)NC(=O)c1cccs1)Nc1cc(F)ccc1F -9.37%
O=C(Cn1cnc2c(oc3ccccc32)c1=O)Nc1ccc(OC(F)(F)F)cc1 17.3%
CCN1CCN(c2ncc3c(n2)CC(c2ccccc2O)CC3=O)CC1 (centres undefined) 0.271%
COc1ccc(-c2c(C)nn3c(N4CCC(C(=O)NCCC(C)C)CC4)cc(C)nc23)cc1OC -5.31%
O=C(NCCC1=CCCCC1)c1ccc2c(c1)N(Cc1ccccc1F)C(=O)c1ccccc1S2(=O)=O -12.5%
CCOC(=O)c1[nH]c2ccc(OC)cc2c1NC(=O)N1CCOCC1 -7.34%
NS(=O)(=O)c1ccc(NS(=O)(=O)/C=C/c2ccccc2)cc1 4.29%
O=C(CSc1ncc(-c2ccccc2)[nH]1)Nc1ccc(F)cc1F -8.22%
CCc1ccccc1N(C)C(=O)C1CCCN(c2ncnc3onc(-c4ccc(F)cc4)c23)C1 (centres undefined) -2.86%
CCOc1ccc(NC(=O)CCc2c(C)nn(-c3ccc(N4CCCC4)nn3)c2C)cc1 4.71%
Cc1nn(C)c2c1c(C(F)(F)F)cc(=O)n2C(C)C(=O)NCc1ccc(Cl)cc1 (centres undefined) 16.7%
COc1cc(OC)cc(C(=O)Nc2ccc3nc(Nc4cccc(C(F)(F)F)c4)cc(C)c3c2)c1 -9.91%
CC(=O)N1CCCc2cc(S(=O)(=O)CCC(=O)N3CCN(c4ccccc4)CC3)ccc21 -0.97%
COCCCNC(=O)/C(C#N)=C/c1c(N2CCCCCC2)nc2ccccn2c1=O 13.8%
COc1cc(NC(=O)C2=CC(c3ccc(C)cc3)=NS(=O)(=O)N2C)cc(OC)c1OC -12.9%
CC(C)c1ccc(OCC(=O)N(Cc2ccc(N(C)C)cc2)C2CCS(=O)(=O)C2)cc1 (centres undefined) 12%
CN(CC(=O)NCC(c1ccccc1)N1CCCC1)S(=O)(=O)c1ccc(Cl)cc1 (centres undefined) 12.1%
Cc1ccc(NC(=O)Cn2nnc3sc4c(c3c2=O)CCC(C)C4)cc1 (centres undefined) -17.2%
Cc1nn(-c2ccc(F)cc2)c(-n2cccc2)c1C(=O)N1CCN(c2ccccc2)CC1 21%
Cc1ccn(CC(=O)N2N=C(C(F)F)CC2(O)C(F)F)n1 (centres undefined) 3.73%
CCn1ccnc1CN(C)C(=O)c1cc(COc2ccc(Cl)cc2OC)on1 -3.88%
CCOc1ccc(-c2cc3nc(C4CCN(C(=O)OC(C)(C)C)CC4)c(C(=O)Nc4cccc(CC)c4)cn3n2)cc1 2.76%
CN(C)CCCn1c(=O)n(Cc2ccccc2)c(=O)c2c3c(sc21)CCCCC3 3.11%
COc1cccc(NC(=O)CN(C)C(=O)/C=C/c2cc(OC)ccc2OC)c1 24.2%
CC(=O)Nc1cc(C(=O)NCc2ccc(F)cc2Cl)ccc1Sc1ccc(Cl)cc1 9.87%
O=C(Nc1cccc2cccnc12)C(F)(F)F 5.04%
CN(CC(=O)Nc1cccc(C(F)(F)F)c1)S(=O)(=O)c1cccs1 -18.7%
COc1ccccc1-c1cc2nc(C)c(CCC(=O)NC3CCCCC3)c(C)n2n1 2.22%
O=C(CSc1nnc(-c2cccnc2)n1Cc1ccco1)c1ccc(Cl)c(Cl)c1 18.2%
COc1ccc(CNc2nc(-c3ccc(Cl)cc3)nn2C(=O)c2ccccc2)cc1 -0.876%
CCC(=O)N(CCc1ccccc1)Cc1cc2cc(C)ccc2[nH]c1=O 13.5%
COc1ccc(Cn2c(C(=O)O)c(CNCc3cccc(OC)c3)c3ccc(C)cc32)cc1 8.54%
CC(=O)Nc1ccc(OC(=O)COc2ccc(Br)cc2)cc1 -21.3%
Cc1nn(-c2ccccc2)c(C)c1NC(=O)CCl -2.92%
Cc1ccc(Cl)cc1NC(=O)/C(C#N)=C\c1cn(Cc2ccc(F)cc2)c2ccccc12 -3.88%
CCCCN(C)c1nnc(NC(=O)Nc2ccc(Br)c(C)c2)s1 13.7%
COCCNC(=O)c1ccc(S(=O)(=O)c2ccc(Cl)cc2)c(NC(C)=O)c1 -3.29%
Cc1ccc(-n2ncc(C(=O)N(C)Cc3ccccc3)c2-n2cccc2)cc1 -9.92%
CCOC(=O)N1CCN(S(=O)(=O)N2CCCC(C(=O)NCCCN3CCC(C)CC3)C2)CC1 (centres undefined) 2.88%
CCOC(=O)C1CCN(C(=O)c2cccc(S(=O)(=O)N(CC)c3ccccc3)c2)CC1 -4.11%
